The source of these data is PubChem BioAssay (EPA / NIEHS).

The AC50 is the concentration at which the activity in the assay is half-maximal.

Read-out in assay [1]: Intercellular Adhesion Molecule 1 (ICAM1), ICAM1 (gene 3383)
The assay can be described thus: BSK_3C_ICAM1: BioMAP Diversity Plus: 3C Assay for Intercellular Adhesion Molecule 1 (ICAM1) Biomarker Activity (AID 2283003). The following applies: primary human endothelial cells (HUVEC); actives raise or lower the signal. In short, it runs like this: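 ELISA readout of ICAM1 in human umbilical vein endothelial cells in the 3C system, taken 24 h post-dose. Gain or loss of signal versus DMSO was fitted in both directions, with SRB total-protein staining run in parallel.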

Assay [2] deals with human Retinoic Acid Receptor beta (RARb), RARB (gene 5915) (UniProt P10826). The assay can be described thus: ATG_RARb_TRANS: Attagene TRANS-FACTORIAL HepG2 Assay for human Retinoic Acid Receptor beta (AID 2283004; active means hit-call score of the fitted dose curve at least 0.9, where 1 is the maximum). In short, it runs like this:
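HepG2 cells were transiently transfected with GAL4-UAS reporter units that report activity of exogenous chimeric NR-Gal4 proteins, then exposed to compound for 24 h. Reporter mRNA was quantified by RT-PCR with capillary electrophoresis fluorescence, as gain of signal over DMSO.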

Assay [3] addresses Retinoic acid receptor alpha (Homo sapiens) (UniProt P10276). Kind of assay: ATG_RARa_TRANS: Attagene TRANS-FACTORIAL HepG2 Assay for human Retinoic Acid Receptor alpha (RARa) (AID 2283005; active means hit-call score of the fitted dose curve at least 0.9, where 1 is the maximum). In short, it runs like this: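 HepG2 cells transiently transfected with multiple reporter units expressing chimeric RARα-GAL4 fusion, with GAL4-UAS-driven reporters. After 24 h compound exposure, reporter mRNA induction quantified by RT-PCR and capillary electrophoresis with fluorescent labeling; gain-of-signal fitted relative to DMSO control.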

A short description of assay [4]: BSK_3C_Proliferation: Cell Proliferation Assessment in the BioMAP Diversity Plus: 3C Assay (AID 2283006).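 On AC50: potency may reflect either rise or fall in cell number versus DMSO.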 The following applies: primary human endothelial cells (HUVEC). In short, it runs like this: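 Proliferation as total protein: sulforhodamine B (0.1%) stain of TCA-fixed subconfluent human umbilical vein endothelial cells, absorbance 560 nm, 48 h after dosing. Activity fitted in both directions against DMSO baseline.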

In assay [5] the target is human RAR-related Orphan Receptor gamma (RORg), RORC (gene 6097) (UniProt P51449). Kind of assay: ATG_RORg_TRANS: Attagene TRANS-FACTORIAL HepG2 Assay for human RAR-related Orphan Receptor gamma (RORg) (AID 2283011; active means hit-call score of the fitted dose curve at least 0.9, where 1 is the maximum). In short, it runs like this: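 HepG2 cells transiently transfected with GAL4-UAS reporter units and chimeric RORg-Gal4 construct; after 24 h chemical exposure, reporter mRNA measured by RT-PCR with fluorescent capillary electrophoresis, gain of signal fitted against DMSO.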
Sequence of human RAR-related Orphan Receptor gamma (RORg), RORC (gene 6097) (P51449 whole entry, looked up, the tested form may be a part): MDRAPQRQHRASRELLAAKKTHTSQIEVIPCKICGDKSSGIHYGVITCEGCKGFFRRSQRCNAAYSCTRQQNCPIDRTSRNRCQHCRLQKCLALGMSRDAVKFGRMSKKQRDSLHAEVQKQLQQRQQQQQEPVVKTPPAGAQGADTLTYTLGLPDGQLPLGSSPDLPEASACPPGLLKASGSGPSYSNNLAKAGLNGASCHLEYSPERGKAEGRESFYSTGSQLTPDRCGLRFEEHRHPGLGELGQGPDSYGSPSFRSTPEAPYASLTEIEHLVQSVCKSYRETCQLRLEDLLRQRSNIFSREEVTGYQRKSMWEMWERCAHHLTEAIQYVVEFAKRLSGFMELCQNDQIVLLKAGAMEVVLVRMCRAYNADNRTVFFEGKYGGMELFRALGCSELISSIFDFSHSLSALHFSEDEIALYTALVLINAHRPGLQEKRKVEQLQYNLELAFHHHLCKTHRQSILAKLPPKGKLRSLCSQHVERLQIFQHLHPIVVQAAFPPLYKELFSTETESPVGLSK

Assay [6] has as its target human Thyroid Receptor alpha (THRa1), THRA (gene 7067) (UniProt P10827). The assay can be described thus: ATG_THRa1_TRANS: Attagene TRANS-FACTORIAL HepG2 Assay for human Thyroid Receptor alpha (THRa1) (AID 2283014; active means hit-call score of the fitted dose curve at least 0.9, where 1 is the maximum). The procedure, abridged: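 HepG2 cells transiently transfected with chimeric NR-Gal4 and GAL4-UAS reporter units, dosed 24 h. Reporter mRNA quantified by RT-PCR, fluorescent labeling, HpaI digestion and capillary electrophoresis; gain-of-signal fit versus DMSO.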

Read-out in assay [7]: E-selectin (Homo sapiens) (UniProt P16581)
The assay can be described thus: BSK_3C_Eselectin: BioMAP Diversity Plus: 3C Assay for Eselectin Biomarker Activity (AID 2283015).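 On outcome: cell surface E-selectin protein quantified by ELISA 24 h after dosing.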 Conditions: primary human endothelial cells (HUVEC); actives raise or lower the signal. The procedure, abridged:
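Primary human umbilical vein endothelial cells (3C system), read 24 h after compound addition; E-selectin measured by ELISA. Bidirectional curve fitting against DMSO baseline; cytotoxicity by parallel SRB total-protein staining.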

Read-out in assay [8]: Interleukin-1 alpha (IL1a), IL1A (gene 3552)
Kind of assay: BSK_BE3C_IL1a: BioMAP Diversity Plus: BE3C Assay for Interleukin-1 alpha (IL1a) Biomarker Activity (AID 2283016). Conditions: primary human bronchial epithelial cells; actives raise or lower the signal. The procedure, abridged: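 IL-1a measured by ELISA after 24 h treatment of human primary bronchial epithelial cells, with gain or loss of signal fitted versus DMSO. Parallel cultures stained with SRB gauge overt cytotoxicity.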

Read-out in assay [9]: Monocyte Chemoattractant Protein-1 (MCP1), CCL2 (gene 6347)
Kind of assay: BSK_3C_MCP1: BioMAP Diversity Plus: 3C Assay for Monocyte Chemoattractant Protein-1 (MCP1) Biomarker Activity (AID 2283017). The following applies: primary human endothelial cells (HUVEC); actives raise or lower the signal. The procedure, abridged:
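Human umbilical vein endothelial cells (3C system) exposed to chemicals for 24 h; MCP-1 quantified by ELISA against the DMSO baseline with bidirectional fitting, and parallel SRB staining used to assess cytotoxicity.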

Read-out in assay [10]: Monocyte Chemoattractant Protein-1 (MCP1), CCL2 (gene 6347)
The assay can be described thus: BSK_4H_MCP1: BioMAP Diversity Plus: 4H Assay for Monocyte Chemoattractant Protein-1 (MCP1) Biomarker Activity (AID 2283018). Conditions: primary human endothelial cells (HUVEC); actives raise or lower the signal. In short, it runs like this: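 ELISA of MCP-1 (CCL2) 24 h after chemical dosing of HUVEC in the BioMAP 4H system. Gain or loss versus DMSO fitted; parallel SRB staining (560 nm) tracked overt cytotoxicity.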

Read-out in assay [11]: Human Leukocyte Antigen - DR isotype (HLADR), HLA-DRA (gene 3122)
The assay can be described thus: BSK_3C_HLADR: BioMAP Diversity Plus: 3C Assay for Human Leukocyte Antigen - DR isotype (HLADR) Biomarker Activity (AID 2283019).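 On outcome: ELISA of cell-surface HLA-DR on HUVEC 24 h after dosing.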 The following applies: primary human endothelial cells (HUVEC); actives raise or lower the signal. In short, it runs like this:
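HUVEC monoculture, HLA-DR measured by ELISA 24 h after chemical dosing. Fitted bidirectionally against DMSO baseline; parallel SRB staining assessed cytotoxicity, with 3C proliferation read by SRB at 48 h.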

Read-out in assay [12]: Interleukin-8 (IL8), CXCL8 (gene 3576)
The assay can be described thus: BSK_3C_IL8: BioMAP Diversity Plus: 3C Assay for Interleukin-8 (IL8) Biomarker Activity (AID 2283020). Conditions: primary human endothelial cells (HUVEC); actives raise or lower the signal. The procedure, abridged:
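IL-8 was measured by ELISA in HUVEC cultures 24 h after chemical dosing, with gain or loss of signal fitted relative to DMSO. Parallel SRB total-protein staining tracked overt cytotoxicity.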

Read-out in assay [13]: Monokine induced gamma interferon (MIG), CXCL9 (gene 4283)
The assay can be described thus: BSK_3C_MIG: BioMAP Diversity Plus: 3C Assay for Monokine induced gamma interferon (MIG) Biomarker Activity (AID 2283021).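 On AC50: MIG protein level measured by immunoassay in the treated endothelial cultures.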 Conditions: primary human endothelial cells (HUVEC); actives raise or lower the signal. The procedure, abridged: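 ELISA measurement of MIG in human umbilical vein endothelial cells 24 h after treatment. Cytotoxicity tracked by SRB staining in parallel cultures; gain or loss of signal fitted relative to DMSO.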

Assay [14] addresses human Peroxisome Proliferator-activated Receptor delta (PPARd), PPARD (gene 5467) (UniProt Q03181). The assay can be described thus: ATG_PPARd_TRANS: Attagene TRANS-FACTORIAL HepG2 Assay for human Peroxisome Proliferator-activated Receptor delta (PPARd) (AID 2283002; active means hit-call score of the fitted dose curve at least 0.9, where 1 is the maximum). In short, it runs like this: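 Measured quantity: GAL4-UAS reporter transcript induction in HepG2 after 24 h chemical dosing, with NR-Gal4 chimeras supplied by transient transfection. Detection by RT-PCR and capillary electrophoresis; upward fit against DMSO.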

The target of assay [15] is Nuclear receptor subfamily 1 group I member 2 (Homo sapiens) (UniProt O75469). The assay can be described thus: ATG_PXR_TRANS: Attagene TRANS-FACTORIAL HepG2 Assay for human Pregnane X Receptor (PXR) (AID 2283008; active means hit-call score of the fitted dose curve at least 0.9, where 1 is the maximum). In short, it runs like this:
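HepG2 transfected (FuGene 6) with GAL4-UAS reporter units + PXR-Gal4 chimera; dosed 24 h. Total RNA → oligo(dT) RT → PCR → 6-FAM primer extension → HpaI cut → CE. Gain-of-signal vs DMSO.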

Assay [16] concerns the target human RAR-related Orphan Receptor beta (RORb), RORB (gene 6096) (UniProt Q92753). The assay can be described thus: ATG_RORb_TRANS: Attagene TRANS-FACTORIAL HepG2 Assay for human RAR-related Orphan Receptor beta (RORb) (AID 2283010; active means hit-call score of the fitted dose curve at least 0.9, where 1 is the maximum). The procedure, abridged:
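Read-out is reporter mRNA induction, quantified by RT-PCR with fluorescent capillary electrophoresis, 24 h post-dose in transiently transfected HepG2 expressing exogenous NR-Gal4 chimera. Activity fitted upward versus DMSO.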

Assay [17] has as its target Peroxisome proliferator-activated receptor gamma (Homo sapiens) (UniProt P37231). Kind of assay: ATG_PPARg_TRANS: Attagene TRANS-FACTORIAL HepG2 Assay for human Peroxisome Proliferator-activated Receptor-gamma (PPARg) (AID 2283007; active means hit-call score of the fitted dose curve at least 0.9, where 1 is the maximum). The procedure, abridged:
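After 24 h of chemical exposure, transfected HepG2 cells carrying PPARγ-Gal4 chimera reporter constructs are lysed for RNA. Reporter transcripts are measured by RT-PCR and capillary electrophoresis with fluorescent labelling, and gain of signal is fitted versus DMSO.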

Assay [18] deals with Retinoic acid receptor RXR-alpha (Homo sapiens) (UniProt P19793). The assay can be described thus: ATG_RXRa_TRANS: Attagene TRANS-FACTORIAL HepG2 Assay for human Retinoid X Receptor alpha (RXRa) (AID 2283012; active means hit-call score of the fitted dose curve at least 0.9, where 1 is the maximum). In short, it runs like this:
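TRANS format reporting activity of exogenous RXRa-Gal4 chimera in transiently transfected HepG2, 24 h exposure. Reporter transcripts quantified by RT-PCR with capillary electrophoresis, with gain of signal scored relative to DMSO.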

Structures are written as SMILES. Results filed as inconclusive are left out. Calls of active or inactive are those of the source. How the source made its calls, unless noted: active means hit-call score of the fitted dose curve at least 0.9, where 1 is the maximum; inactive means score below 0.9.

Sequence of Retinoic acid receptor alpha (Homo sapiens) (P10276 whole entry, looked up, the tested form may be a part): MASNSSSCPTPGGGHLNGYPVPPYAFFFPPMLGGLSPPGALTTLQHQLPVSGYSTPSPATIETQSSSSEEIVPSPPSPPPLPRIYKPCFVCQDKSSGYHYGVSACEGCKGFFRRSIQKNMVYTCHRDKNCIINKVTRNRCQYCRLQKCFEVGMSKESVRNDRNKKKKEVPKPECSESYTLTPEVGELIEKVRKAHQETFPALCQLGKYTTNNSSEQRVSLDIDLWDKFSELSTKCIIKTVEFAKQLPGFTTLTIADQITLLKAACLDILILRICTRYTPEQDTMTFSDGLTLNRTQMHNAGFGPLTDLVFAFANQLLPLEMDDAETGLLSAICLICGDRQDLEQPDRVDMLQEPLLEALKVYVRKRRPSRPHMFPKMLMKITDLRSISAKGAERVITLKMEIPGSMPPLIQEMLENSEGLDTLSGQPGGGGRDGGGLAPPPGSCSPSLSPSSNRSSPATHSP
Sequence of Nuclear receptor subfamily 1 group I member 2 (Homo sapiens) (O75469 whole entry, looked up, the tested form may be a part): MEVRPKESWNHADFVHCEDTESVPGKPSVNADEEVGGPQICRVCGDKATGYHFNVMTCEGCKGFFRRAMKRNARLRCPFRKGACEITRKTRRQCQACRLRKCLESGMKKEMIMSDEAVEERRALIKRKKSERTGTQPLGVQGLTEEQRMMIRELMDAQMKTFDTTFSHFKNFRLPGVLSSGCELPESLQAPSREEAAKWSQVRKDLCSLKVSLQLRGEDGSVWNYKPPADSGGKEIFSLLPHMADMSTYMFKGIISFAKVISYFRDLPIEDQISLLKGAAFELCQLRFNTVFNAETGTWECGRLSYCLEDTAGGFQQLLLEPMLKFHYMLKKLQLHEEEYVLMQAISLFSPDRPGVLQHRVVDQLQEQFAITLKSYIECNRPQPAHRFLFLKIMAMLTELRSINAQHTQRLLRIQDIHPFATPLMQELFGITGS
Sequence of E-selectin (Homo sapiens) (P16581 whole entry, looked up): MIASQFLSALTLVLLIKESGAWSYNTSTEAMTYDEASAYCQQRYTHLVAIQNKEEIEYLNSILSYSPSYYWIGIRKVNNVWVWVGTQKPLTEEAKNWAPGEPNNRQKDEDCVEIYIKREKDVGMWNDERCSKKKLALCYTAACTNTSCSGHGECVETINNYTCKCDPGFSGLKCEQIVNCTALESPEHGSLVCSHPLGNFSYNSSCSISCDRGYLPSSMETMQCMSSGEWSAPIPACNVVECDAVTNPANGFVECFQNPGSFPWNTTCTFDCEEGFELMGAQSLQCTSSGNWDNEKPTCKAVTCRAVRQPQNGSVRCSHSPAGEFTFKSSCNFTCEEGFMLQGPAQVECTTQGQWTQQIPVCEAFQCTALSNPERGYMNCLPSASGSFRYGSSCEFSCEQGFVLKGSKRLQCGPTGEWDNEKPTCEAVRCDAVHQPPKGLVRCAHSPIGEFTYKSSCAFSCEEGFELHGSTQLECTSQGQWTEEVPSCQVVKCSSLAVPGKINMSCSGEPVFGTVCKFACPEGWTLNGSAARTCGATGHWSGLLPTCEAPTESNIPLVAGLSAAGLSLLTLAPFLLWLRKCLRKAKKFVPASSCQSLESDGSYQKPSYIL
Sequence of human Peroxisome Proliferator-activated Receptor delta (PPARd), PPARD (gene 5467) (Q03181 whole entry, looked up, the tested form may be a part): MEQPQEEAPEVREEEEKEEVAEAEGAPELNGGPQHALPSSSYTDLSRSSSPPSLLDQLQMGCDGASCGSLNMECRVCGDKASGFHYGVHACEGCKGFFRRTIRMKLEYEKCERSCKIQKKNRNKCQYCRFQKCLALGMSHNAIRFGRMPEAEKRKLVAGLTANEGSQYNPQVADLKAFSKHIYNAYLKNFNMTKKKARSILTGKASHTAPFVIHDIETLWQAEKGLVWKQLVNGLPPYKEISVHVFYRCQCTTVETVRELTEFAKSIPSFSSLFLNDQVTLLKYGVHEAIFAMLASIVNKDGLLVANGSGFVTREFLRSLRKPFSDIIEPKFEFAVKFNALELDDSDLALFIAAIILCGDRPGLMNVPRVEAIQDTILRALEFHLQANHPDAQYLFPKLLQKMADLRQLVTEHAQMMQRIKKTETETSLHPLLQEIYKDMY
Sequence of human Thyroid Receptor alpha (THRa1), THRA (gene 7067) (P10827 whole entry, looked up, the tested form may be a part): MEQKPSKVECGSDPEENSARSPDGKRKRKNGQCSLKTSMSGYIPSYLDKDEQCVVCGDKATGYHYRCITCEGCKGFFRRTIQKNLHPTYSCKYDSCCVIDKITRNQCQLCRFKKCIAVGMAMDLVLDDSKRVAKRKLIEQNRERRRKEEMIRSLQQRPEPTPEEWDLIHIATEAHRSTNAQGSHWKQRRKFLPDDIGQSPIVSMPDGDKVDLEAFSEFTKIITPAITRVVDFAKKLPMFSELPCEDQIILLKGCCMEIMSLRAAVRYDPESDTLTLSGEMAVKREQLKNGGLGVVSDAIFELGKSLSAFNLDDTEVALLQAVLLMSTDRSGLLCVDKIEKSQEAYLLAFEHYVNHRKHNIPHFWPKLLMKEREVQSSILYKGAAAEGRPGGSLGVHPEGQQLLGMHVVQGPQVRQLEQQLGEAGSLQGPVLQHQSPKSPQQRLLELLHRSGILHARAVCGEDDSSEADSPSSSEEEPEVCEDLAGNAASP
Sequence of human Retinoic Acid Receptor beta (RARb), RARB (gene 5915) (P10826 whole entry, looked up, the tested form may be a part): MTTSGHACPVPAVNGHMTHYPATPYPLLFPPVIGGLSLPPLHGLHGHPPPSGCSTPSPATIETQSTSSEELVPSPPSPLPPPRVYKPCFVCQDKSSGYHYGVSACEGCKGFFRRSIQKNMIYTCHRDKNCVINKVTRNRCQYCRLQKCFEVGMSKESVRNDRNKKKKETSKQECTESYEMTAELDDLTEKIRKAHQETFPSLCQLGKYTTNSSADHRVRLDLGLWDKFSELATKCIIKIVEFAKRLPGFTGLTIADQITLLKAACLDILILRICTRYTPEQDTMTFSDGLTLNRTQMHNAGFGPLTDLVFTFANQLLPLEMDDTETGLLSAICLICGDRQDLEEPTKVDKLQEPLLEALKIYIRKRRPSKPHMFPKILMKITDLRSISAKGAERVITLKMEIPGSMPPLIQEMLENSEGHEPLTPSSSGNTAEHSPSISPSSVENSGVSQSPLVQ
Sequence of Retinoic acid receptor RXR-alpha (Homo sapiens) (P19793 whole entry, looked up, the tested form may be a part): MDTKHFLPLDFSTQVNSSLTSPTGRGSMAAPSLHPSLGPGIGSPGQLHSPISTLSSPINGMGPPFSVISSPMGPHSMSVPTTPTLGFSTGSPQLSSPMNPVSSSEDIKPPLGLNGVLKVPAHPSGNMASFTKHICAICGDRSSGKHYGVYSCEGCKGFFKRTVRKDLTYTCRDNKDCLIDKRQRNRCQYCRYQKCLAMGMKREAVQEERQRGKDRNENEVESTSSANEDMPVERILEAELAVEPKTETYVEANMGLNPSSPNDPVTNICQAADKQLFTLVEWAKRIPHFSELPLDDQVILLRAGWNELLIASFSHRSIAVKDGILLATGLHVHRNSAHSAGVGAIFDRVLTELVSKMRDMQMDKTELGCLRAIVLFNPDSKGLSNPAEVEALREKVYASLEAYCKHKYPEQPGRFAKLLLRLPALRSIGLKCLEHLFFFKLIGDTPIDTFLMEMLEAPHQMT
Sequence of human RAR-related Orphan Receptor beta (RORb), RORB (gene 6096) (Q92753 whole entry, looked up, the tested form may be a part): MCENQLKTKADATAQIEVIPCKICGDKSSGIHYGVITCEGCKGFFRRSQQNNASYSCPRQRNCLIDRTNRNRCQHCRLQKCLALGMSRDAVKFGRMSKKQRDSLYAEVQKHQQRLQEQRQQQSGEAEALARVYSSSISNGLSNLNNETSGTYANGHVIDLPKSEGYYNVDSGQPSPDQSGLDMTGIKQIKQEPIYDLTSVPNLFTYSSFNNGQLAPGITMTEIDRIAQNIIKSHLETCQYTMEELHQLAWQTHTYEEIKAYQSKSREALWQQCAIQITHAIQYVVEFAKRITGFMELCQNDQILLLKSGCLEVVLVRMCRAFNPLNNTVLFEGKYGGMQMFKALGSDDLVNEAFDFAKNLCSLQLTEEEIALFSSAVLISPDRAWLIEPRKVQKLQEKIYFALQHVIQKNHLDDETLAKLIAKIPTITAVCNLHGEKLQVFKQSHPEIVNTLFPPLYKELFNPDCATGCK
Sequence of Peroxisome proliferator-activated receptor gamma (Homo sapiens) (P37231 whole entry, looked up, the tested form may be a part): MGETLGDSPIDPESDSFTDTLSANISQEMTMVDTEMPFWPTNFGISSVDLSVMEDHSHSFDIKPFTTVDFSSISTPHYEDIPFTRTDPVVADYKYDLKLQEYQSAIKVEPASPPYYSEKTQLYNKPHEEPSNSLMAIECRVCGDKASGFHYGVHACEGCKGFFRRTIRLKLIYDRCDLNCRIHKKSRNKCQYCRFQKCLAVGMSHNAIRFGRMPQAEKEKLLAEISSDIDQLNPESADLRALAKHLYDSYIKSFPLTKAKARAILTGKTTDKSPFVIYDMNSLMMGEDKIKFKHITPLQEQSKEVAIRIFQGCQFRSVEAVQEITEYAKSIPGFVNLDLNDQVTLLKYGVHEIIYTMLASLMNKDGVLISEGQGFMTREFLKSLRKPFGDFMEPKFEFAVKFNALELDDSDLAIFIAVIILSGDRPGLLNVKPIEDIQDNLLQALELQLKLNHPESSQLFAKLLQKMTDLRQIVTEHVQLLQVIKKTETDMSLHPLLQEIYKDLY

For `CCCC(=O)OCCC(C)C`, the outcome in assay [1], in assay [2], in assay [3], in [4], in assay [5] and in assay [6] was inactive. Further, the outcome in assay [7], in assay [8], in assay [9], in [10], in assay [11] and in [12] was inactive. In addition, the result in assay [13] was inactive.
For the compound `O=C(O)c1ccccc1-n1cc(C(=O)O)c(=O)c2cc(Nc3c(F)cc(F)cc3Cl)c(Cl)cc21`, the outcome in assay [14], in [1], in assay [2], in [3], in [4] and in assay [15] was inactive. The result in assay [16], in [5], in assay [6], in assay [7], in assay [8] and in assay [9] was inactive. The result in [10], in assay [11], in assay [12] and in assay [13] was inactive.
Take `NC(=O)c1nc(-c2cccc(-c3cc(F)ccc3OCC(F)(F)C(F)(F)F)c2)n[nH]1`: the compound was called inactive in assay [14] and in assay [18]. Besides, the AC50 was 32.4 µM (active) in assay [4]; 13 µM (active) in assay [17]; 8.71 µM (active) in [15]; 34.9 µM (active) in assay [7]; 38.8 µM (active) in assay [8]; 35.3 µM (active) in [9]. Further, the AC50 was 29.3 µM (active) in assay [10], 22.6 µM (active) in assay [11], 34.4 µM (active) in assay [12] and 41.4 µM (active) in assay [13].
As to `CCN(CC)C(=O)c1cc(S(=O)(=O)Cc2ccccc2)c(N2CCC(c3ccccc3)CC2)cc1N(CC)CCN(C)C`, the AC50 in [1] is 28.7 µM (active); in [4], 6.12 µM (active); in assay [15], 0.091 µM (active); in assay [7] it was 27.2 µM (active); in [8], 9.53 µM (active); in assay [9] it was 10.4 µM (active). In addition, the concentration at half-maximal activity (AC50) in assay [10] is 18.7 µM (active); in assay [11], 6.27 µM (active); in assay [12], 13.8 µM (active); in assay [13], 29.9 µM (active). For the same compound, the compound was called inactive in assay [3].
